Several values for one entry are separate records, joined by “and”; a condition that tells them apart may be missing. Identical values can stand only once. Records with an inconclusive call do not appear. A call without a number means that no potency is given here. A structure can be active in one record and inactive in another. Activity calls are given as the source filed them. Calls follow the shape of the dose curve; as a rule, active = well fitted activation curve with a large enough effect in the repeat runs; inconclusive = weak or mixed curves; inactive = flat fitted curve, though single readings scatter.
Potency is read from the fitted curve at half-maximal effect.

This assay is described as follows: A CellTox Green Cytotoxicity Assay to monitor cytotoxicity in HepG2 cells - 40 hour (AID 1224879). Also: nearly all actives have a fitted effect of over 40% in size. The note with it: CellTox Green fluorescence; series mostly up to 76.8 µM. An outline of the steps: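 Real-time cytotoxicity: fluorescence of a cell-impermeant cyanine dye binding DNA of dead HepG2 cells, measured repeatedly (0–40 h) during compound exposure at 37 C. Cells seeded 600/well with reagent, dosed after 5 h.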
As to `CC(C)(C)NCC(O)c1cc(O)cc(O)c1` (configuration not stated), the Potency result is “inactive”.

As for `C#CC(C)(CC)OC(=O)c1ccccc1C(=O)O` (configuration not stated), the Potency entry is “inactive”.

Regarding `CC(C)(C)NCC(O)COc1ccccc1OCC1CCCO1` (configuration not stated), the Potency result is “inactive”. In the case of `COc1ccc(Cc2cnc(N)nc2N)cc1OC`, the Potency entry was “inactive”. Take `C=CS(=O)(=O)O`: the Potency result is “inactive”.

`O=S(=O)(O)c1ccc2nc(-c3ccccc3)[nH]c2c1`: the Potency entry is “inactive”. On to `Cc1scc2c1N(C(=O)CN1CCN(C)CC1)c1ccccc1NC2=O`, for which the Potency result was “inactive”. As for `COC(c1ccccc1)(c1ccccc1)[C@H](Oc1nc(C)cc(C)n1)C(=O)O`, the Potency entry is “inactive”.

Turning to `OCCN1CCNCC1`, the Potency result is “inactive”. `C1COC(NC(C2CC2)C2CC2)=N1`: the Potency result was “inactive”. For `Cc1cc(OCCOCC[N+](C)(C)Cc2ccccc2)ccc1C(C)(C)CC(C)(C)C`, the Potency was 13.7 µM (active) and 8.49 µM (active). The same measure for `CC(=O)CC(=O)Nc1ccc2[nH]c(=O)[nH]c2c1`: “inactive”; for `CCN(CC)C(=O)Nc1ccc(OCC(O)CNC(C)(C)C)c(C(C)=O)c1` (configuration not stated): “inactive”.

In the case of `CCCOC(=O)c1cc(O)c(O)c(O)c1`, the Potency result was “inactive”.

For `CN1C(=O)c2ccc([N+](=O)[O-])cc2C1=O`, the Potency entry was “inactive”. The same measure for `CC(C)(C)c1ccccc1`: “inactive”; for `Nc1nc2ccccc2[nH]1`: “inactive and 216 nM (active)”. For the compound `c1ccc2c(c1)CCCC2C1=NCCN1` (configuration not stated), the Potency entry was “inactive”. For the compound `O=C(Cl)c1cccc(C(=O)Cl)c1`, the Potency result is “inactive”. With `CCc1cc(C(C)(C)C)c(O)c(C(C)(C)C)c1`, the Potency entry is “inactive”.

As to `CC[C@@H](N)CO`, the Potency result is “inactive”. Regarding `Cc1ccc(-c2cc(C(F)(F)F)nn2-c2ccc(S(N)(=O)=O)cc2)cc1`, the Potency was 48.8 µM (active) and 49 µM (active).

Values taken from PubChem BioAssay (Tox21).
